In PubChem BioAssay (NCATS):
Where “and” joins values, the source holds several entries; their conditions need not be identical. Identical values can stand only once. Inconclusive results are not listed. Some compounds were tested as several samples or in several runs, with calls that do not always agree. Calls of active or inactive are those of the source. Calls follow the shape of the dose curve; as a rule, active = well fitted curve in the direction sought with a large enough effect; inconclusive = small, poorly fitted or top-dose-only effect, or another doubt; inactive = no such curve, though single readings can be large; an effect the other way counts as inactive or inconclusive.

Assays:
CRL-7250 = normal cell line; test: Cytotoxic Profiling of Annotated Libraries Using Quantitative High-Throughput Screening (AID 1296008); conditions: Five cell lines viability, CellTiter-Glo ATP luminescence, 48-72 h; max response: hits give low values; also: nearly all actives have a fitted effect of over 60% in size; also: potency is read from the fitted curve at half-maximal effect; as to max response: % is scaled to controls: 0 for no effect and ±100 for the full control effect
Outline: (§1)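 Compounds were pin-transferred onto cells and incubated 48 or 72 hr at 37 degree Celsius, 95% humidity. CellTiter-Glo was added, plates sat 10 min at room temperature, then ATP-coupled luminescence was imaged as the viability read-out.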

HEK293 = test: as above; conditions: Five cell lines viability, CellTiter-Glo ATP luminescence, 48-72 h; max response: hits give low values
Outline: as §1

HaCat [1] = test: as above; conditions: Five cell lines viability, CellTiter-Glo ATP luminescence, 48-72 h; max response: hits give low values
Outline: as §1

KB-3-1 = test: as above; conditions: Five cell lines viability, CellTiter-Glo ATP luminescence, 48-72 h; max response: hits give low values
Outline: as §1

MCC-13 = test: qHTS assay to identify novel small-molecules to repurpose for Merkel cell carcinoma treatment (AID 1296009); conditions: MCC and control cell lines, CellTiter-Glo viability, 72 h; series mostly up to 46 µM; also: nearly all actives have a fitted effect of over 60% in size; also: potency is read from the fitted curve at half-maximal effect
Outline: (§2)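 qHTS format: cells treated with library compounds in DMSO across 8 (NPC) or 11 (MIPE) concentrations. Readout after 72 hr at 37 degree celsius was CellTiter-Glo luminescence.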

MCC-26 = test: as above; conditions: MCC and control cell lines, CellTiter-Glo viability, 72 h; series mostly up to 46 µM
Outline: as §2

MKL-1 = test: as above; conditions: MCC and control cell lines, CellTiter-Glo viability, 72 h; series mostly up to 46 µM
Outline: as §2

MKL-2 = test: as above; conditions: MCC and control cell lines, CellTiter-Glo viability, 72 h; series mostly up to 46 µM
Outline: as §2

UISO = test: as above; conditions: MCC and control cell lines, CellTiter-Glo viability, 72 h; series mostly up to 46 µM
Outline: as §2

WaGa = test: as above; conditions: MCC and control cell lines, CellTiter-Glo viability, 72 h; series mostly up to 46 µM
Outline: as §2

NIH3T3 [2] = test: Cytotoxic Profiling of Annotated Libraries Using Quantitative High-Throughput Screening (AID 1296008); conditions: Five cell lines viability, CellTiter-Glo ATP luminescence, 48-72 h; max response: hits give low values; also: nearly all actives have a fitted effect of over 60% in size; also: potency is read from the fitted curve at half-maximal effect; as to max response: % is scaled to controls: 0 for no effect and ±100 for the full control effect
Outline: as §1

HACAT [3] = test: qHTS assay to identify novel small-molecules to repurpose for Merkel cell carcinoma treatment (AID 1296009); conditions: MCC and control cell lines, CellTiter-Glo viability, 72 h; at 44.8 µM (top of the series) unless noted; also: nearly all actives have a fitted effect of over 60% in size; also: potency is read from the fitted curve at half-maximal effect
Outline: as §2

TAB109 = test: qHTS profiling for inhibitors of Plasmodium falciparum proliferation (AID 504749); conditions: P. falciparum in erythrocytes, SYBR Green DNA, 72 h; series mostly up to 28.7 µM
Outline: (§3)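 Parasite proliferation within erythrocytes, 72 h exposure. Endpoint: SYBR Green I fluorescence after overnight lysis at room temperature. Controls: 0.29 uM artemisinin, DMSO.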

TAB113 = test: as above; conditions: P. falciparum in erythrocytes, SYBR Green DNA, 72 h; series mostly up to 28.7 µM
Outline: as §3

TAB165 = test: as above; conditions: P. falciparum in erythrocytes, SYBR Green DNA, 72 h; series mostly up to 28.7 µM
Outline: as §3

W2 = test: as above; conditions: P. falciparum in erythrocytes, SYBR Green DNA, 72 h; series mostly up to 28.7 µM
Outline: as §3

C33A = test: Primary qHTS to identify gynecologic anti-cancer compounds using libraries of approved drugs and bioactive compounds (AID 1345084); conditions: Gynecologic cancer cell panel viability, ATPlite luminescence, 48 h; series mostly up to 57.5 µM; also: % is scaled to controls: 0 for no effect and ±100 for the full control effect; nearly all actives have a fitted effect of over 55% in size
Outline: (§4)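 ATP-based viability (ATPlite), 1,000 cells/well, 16 h pre-incubation, 48 h compound at 37 C, 5% CO2, 15 min RT before read.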

CAOV3 = test: as above; conditions: Gynecologic cancer cell panel viability, ATPlite luminescence, 48 h; series mostly up to 57.5 µM
Outline: as §4

NIH3T3 [4] = test: qHTS assay to identify novel small-molecules to repurpose for Merkel cell carcinoma treatment (AID 1296009); conditions: MCC and control cell lines, CellTiter-Glo viability, 72 h; at 44.8 µM (top of the series) unless noted; also: nearly all actives have a fitted effect of over 60% in size; also: potency is read from the fitted curve at half-maximal effect
Outline: as §2

O=C1c2ccccc2-[n+]2ccc3c([nH]c4ccccc43)c21
active: Potency (CRL-7250) 4.69 µM | Potency (HEK293) 2.64 µM | Potency (HaCat [1]) 1.32 µM | Potency (KB-3-1) 2.96 µM | Potency (MCC-13) 3.32 µM | Potency (MCC-26) 7.43 µM | Potency (MKL-1) 1.05 µM | Potency (MKL-2) 3.32 µM | Potency (UISO) 662 nM | Potency (WaGa) 2.35 µM

Cc1ccc(/C=N/NC(=O)c2ccccc2Oc2ccccc2)o1
active: Potency (HEK293) 20.9 µM
inactive: max response (CRL-7250) -0.512% | max response (HaCat [1]) -2.81% | max response (NIH3T3 [2]) -19% | Potency (MCC-13) | Potency (MCC-26) | Potency (MKL-1) | Potency (MKL-2) | Potency (UISO) | Potency (WaGa)

CO[C@H]1C[C@@H]2CC[C@@H](C)[C@@](O)(O2)C(=O)C(=O)N2CCCC[C@@H]2C(=O)O[C@H]([C@H](C)C[C@@H]2CC[C@H](OCCO)[C@H](OC)C2)CC(=O)[C@H](C)C=C(C)[C@@H](O)[C@@H](OC)C(=O)[C@H](C)C[C@H](C)C=CC=CC=C1C
active: Potency (HEK293) 0.0017 µM | Potency (NIH3T3 [2]) 8.33 µM | Potency (UISO) 833 nM
inactive: max response (CRL-7250) -75.3% | max response (HaCat [1]) -15.8% | Potency (MCC-13) | Potency (MKL-2)

N[C@H](CSC(c1ccccc1)(c1ccccc1)c1ccccc1)C(=O)O
inactive: max response (CRL-7250) -7.2% | outcome (HaCat [1]) | outcome (HACAT [3]) | Potency (MCC-26)
active: Potency (HEK293) 9.35 µM | Potency (NIH3T3 [2]) 26.4 µM

O=C(O)c1c(Cl)c(Cl)c(Cl)c(Cl)c1-c1c2cc(I)c(=O)c(I)c-2oc2c(I)c(O)c(I)cc12
inactive: outcome (TAB109) | Potency (TAB113) | Potency (TAB165) | Potency (W2) | max response (CRL-7250) -20.2% | max response (HEK293) -16.1% | outcome (HaCat [1]) | max response (NIH3T3 [2]) -19.3% | outcome (HACAT [3]) | Potency (UISO)

CN(C[C@@H]1COCCO1)S(=O)(=O)Nc1ccc2ccc3ncc(-c4cnn(C)c4)cc3c(=O)c2c1
active: Potency (CRL-7250) 0.469 µM | Potency (HEK293) 4.18 µM and 6.51 µM | Potency (HaCat [1]) 10.3 µM | Potency (KB-3-1) 7.43 µM | Potency (NIH3T3 [2]) 1.32 µM and 8.2 µM
inactive: Potency (MCC-13) | Potency (MKL-1) | Potency (WaGa)

CC(C)n1nc(-c2ccc3oc(N)nc3c2)c2c(N)ncnc21
active: Potency (CRL-7250) 1 nM and 58 nM | Potency (HEK293) 1.7 nM and 82 nM | Potency (HaCat [1]) 3.26 µM | Potency (KB-3-1) 7.4 nM and 116 nM | Potency (NIH3T3 [2]) 5.3 nM and 259 nM | Potency (UISO) 26.4 nM

CC(=O)O[C@]1(C(C)=O)CC[C@H]2[C@@H]3C=C(Cl)C4=CC(=O)[C@@H]5C[C@@H]5[C@]4(C)[C@H]3CC[C@@]21C
active: Potency (HEK293) 13 µM
inactive: max response (CRL-7250) -14.7% and -0.0221% | max response (HaCat [1]) 4.62% and -21.2% | max response (KB-3-1) 2.19% and -8.34% | max response (NIH3T3 [2]) -8.51% and -19.2% | Potency (MCC-13) | Potency (MCC-26) | Potency (C33A) | Potency (CAOV3)

COc1cc(N2CCC(N3CCN(C)CC3)CC2)ccc1Nc1ncc(Cl)c(Nc2ccccc2S(=O)(=O)C(C)C)n1
active: Potency (CRL-7250) 1.46 µM | Potency (HEK293) 1.16 µM | Potency (HaCat [1]) 3.66 µM | Potency (KB-3-1) 0.92 µM | Potency (NIH3T3 [2]) 1.64 µM | Potency (MCC-26) 5.9 µM
inactive: Potency (MKL-2) | Potency (UISO)

NC(CO)(CO)CCc1ccc(Sc2cccc(OCc3ccccc3)c2)cc1Cl
inactive: max response (CRL-7250) -10.2% | Potency (MCC-13) | Potency (MCC-26)
active: Potency (HEK293) 10.5 µM | Potency (HaCat [1]) 26.4 µM | Potency (NIH3T3 [2]) 16.6 µM | Potency (MKL-1) 13.2 µM | Potency (MKL-2) 23.5 µM | Potency (WaGa) 5.26 µM

OC[C@H]1O[C@@H](Oc2cc(O)cc(C=Cc3ccc(O)cc3)c2)[C@H](O)[C@@H](O)[C@H]1O
inactive: outcome (CRL-7250) | max response (HEK293) -2.18% | max response (HaCat [1]) -6.02% | outcome (KB-3-1) | max response (NIH3T3 [2]) 2.83% | Potency (MCC-13) | Potency (MKL-1) | Potency (MKL-2) | Potency (UISO) | Potency (WaGa)

CC(=O)N(C)C1(c2ccccc2)CCN(CCC[C@]2(c3ccc(Cl)c(Cl)c3)CCCN(C(=O)c3ccccc3)C2)CC1
active: Potency (HEK293) 662 nM and 18.4 µM | Potency (HaCat [1]) 2.35 µM and 20.6 µM | Potency (KB-3-1) 0.372 µM | Potency (MKL-2) 20.9 µM
inactive: max response (CRL-7250) -7.82% | Potency (MCC-13) | Potency (MCC-26) | Potency (MKL-1) | Potency (WaGa)

CCc1ccc(OCc2ccccc2C(=O)Nc2ccc3nc(C)cc(N)c3c2)cc1
active: Potency (CRL-7250) 10.5 µM | Potency (HEK293) 8.33 µM | Potency (HaCat [1]) 11.8 µM | Potency (NIH3T3 [2]) 9.35 µM | Potency (MCC-13) 18.7 µM

COc1cccc(-c2cc(=O)c3ccccc3o2)c1N
inactive: max response (CRL-7250) -6.48% | max response (HEK293) -10.3% | max response (HaCat [1]) -7.74% | max response (KB-3-1) -0.147% | outcome (NIH3T3 [2]) | Potency (MCC-13) | Potency (MKL-1) | Potency (MKL-2) | outcome (NIH3T3 [4]) | Potency (UISO) | Potency (WaGa)
